# Screening data from PubChem.
# This excerpt belongs to a sample that is enriched for hits.
# STK33 inh – STK33 kinase inhibitors, primary screen, biochemical, luminescence, ADP-Glo, MBP substrate. inhibition, % at 12.5 µM. hit rate 0.44% among 27,000. AID 2322, 2010; in the data active means inhibition above about 20%; inconclusive means no clear call, values can overlap the other calls
# Target sequence (Q9BYT3 whole entry, looked up): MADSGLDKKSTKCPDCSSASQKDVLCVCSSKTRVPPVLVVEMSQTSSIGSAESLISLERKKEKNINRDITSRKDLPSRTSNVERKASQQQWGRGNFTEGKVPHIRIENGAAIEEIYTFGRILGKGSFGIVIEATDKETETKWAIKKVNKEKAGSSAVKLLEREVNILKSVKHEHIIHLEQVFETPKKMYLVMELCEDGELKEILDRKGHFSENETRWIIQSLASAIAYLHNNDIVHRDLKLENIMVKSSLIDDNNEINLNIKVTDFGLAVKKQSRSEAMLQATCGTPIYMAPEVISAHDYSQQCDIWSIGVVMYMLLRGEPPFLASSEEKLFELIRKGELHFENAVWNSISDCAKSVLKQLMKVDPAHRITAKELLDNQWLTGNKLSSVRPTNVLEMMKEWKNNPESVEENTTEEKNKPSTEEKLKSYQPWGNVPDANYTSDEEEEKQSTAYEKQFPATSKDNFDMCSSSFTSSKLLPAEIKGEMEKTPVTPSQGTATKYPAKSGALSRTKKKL
# NOMO-1 viab – NOMO-1 AML cell viability reduction, primary screen, STK33 inhibitor project, CellTiter-Glo luminescence. NOMO-1 AML viability, 72 h. inhibition, % (concentration not given with the values). hit rate 7.5% among 37,000. AID 2330, 2010; in the data active means inhibition above about 80%; inconclusive means no clear call, values can overlap the other calls
# PD-1 reverse act – activators reversing PD-1 mediated T-cell inhibition, primary screen, luminescence, primary human CD4 T cells, PD-L1 beads; CellTiter-Glo 96 h; activation, % (test concentration not listed); 29,000 tested, under 10 active; AID 2316, 2010; call rule not given here;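 further: 0% = median vehicle wells and 100% = positive control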
# * hit, by the source's call; u = inconclusive; x = no result given.
SMILES,STK33 inh,NOMO-1 viab,PD-1 reverse act
CCN(CC)CC(O)Cn1c2c(c3ccccc31)CCCC2=O (stereo unspecified),1,21,3
C[C@@H]1CN([C@@H](C)CO)C(=O)c2cc(NC(=O)NC3CCCCC3)ccc2O[C@H]1CN(C)Cc1ccc(-c2ccccc2)cc1,x,100*,-1
CC1(C)C=Cc2c(c3occc3c3oc(-c4ccccc4)cc(=O)c23)O1,x,95*,1
C[C@H](CO)N1C[C@H](C)[C@H](CN(C)Cc2ccc(Oc3ccccc3)cc2)Oc2ccc(NC(=O)CCC(F)(F)F)cc2CC1=O,0,40,-2
O=[N+]([O-])c1ccccc1NCCNS(=O)(=O)c1ccc(Br)cc1,-3,-17,0
COC(=O)c1cc(NC(=O)COc2ccc(I)cc2)cc(C(=O)OC)c1,3,10,x
C[C@H]1CN([C@@H](C)CO)C(=O)Cc2cc(NS(=O)(=O)c3ccc(F)cc3)ccc2O[C@H]1CN(C)Cc1ccccc1,-2,24,0
O=C1C(=O)N(Cc2ccco2)C(c2ccccc2)C1C(=O)c1cccs1 (stereo unspecified),0,-5,4
Cc1cc2ncc(-c3ccccc3)nc2cc1C,3,20,3
C[C@@H]1CN([C@@H](C)CO)C(=O)Cc2cc(NC(=O)NC3CCCCC3)ccc2O[C@@H]1CN(C)Cc1ccccc1,0,4,0
C[C@H](CO)N1C[C@H](C)[C@H](CN(C)Cc2ccc(Cl)c(Cl)c2)Oc2ccc(NS(=O)(=O)c3ccc(Cl)cc3)cc2CC1=O,3,102*,1
C=C(CO)C(=O)O[C@H]1C[C@H]2C(=C)C[C@H](OC(=O)C(=C)CO)[C@H]3C(=C)C(=O)O[C@@H]3[C@H]2C1=C,1,117*,3
CCCc1c(C(=O)O)c(O)cc2c1C(=O)c1c(O)cccc1C2=O,-2,57,2
COc1cc2ncnc(Nc3cccc(O)c3)c2cc1OC,43*,-4,-1
C[C@@H]1O[C@@H](O[C@H]2[C@H](O)[C@@H](O)[C@H](OC[C@H]3O[C@@H](OC(=O)[C@]45CCC(C)(C)CC4C4=CCC6[C@@]7(C)CC[C@H](O)C(C)(C)C7CC[C@@]6(C)[C@]4(C)CC5)[C@H](O)[C@@H](O)[C@@H]3O)O[C@@H]2CO)[C@H](O)[C@H](O)[C@H]1O (stereo partly specified),2,122*,-10
Cc1sc(NC(=O)COc2ccccc2)c(C(N)=O)c1-c1ccccc1,2,42,0
CC(=O)C1C(=O)[C@@H]2[C@H]3c4c[nH]c5cccc(c45)C[C@H]3C(C)(C)N2C1=O (stereo partly specified),-1,131*,-14
C[C@@H]1CN([C@@H](C)CO)C(=O)c2cccc(NS(=O)(=O)c3ccccc3)c2O[C@@H]1CN(C)Cc1ccc(-c2ccccc2)cc1,x,98*,-7
COc1ccc(S(=O)(=O)N(CC(=O)O)c2ccc(Cl)cc2)cc1,-3,-9,x
C[C@@H]1CN([C@@H](C)CO)C(=O)c2cccc(NC(=O)Nc3ccc4c(c3)OCO4)c2O[C@@H]1CN(C)Cc1ccc2c(c1)OCO2,x,29,-1
C[C@H]1CN([C@@H](C)CO)C(=O)c2cc(NS(=O)(=O)c3cccs3)ccc2O[C@@H]1CN(C)Cc1ccc(C(=O)Nc2ccccc2N)cc1,x,-20,-1
COc1cc(NC(=O)Cn2nc(C(F)(F)F)c(Cl)c2C)cc(OC)c1OC,1,23,1
S=C(NCc1ccco1)NCC1CC(c2ccccc2)=NO1 (stereo unspecified),x,-43,1
COc1ccccc1C1=NN(C(=O)CCC(=O)O)C(c2ccco2)C1 (stereo unspecified),-2,11,1
OC(Cn1nnc2ccccc21)Cn1c2ccc(Cl)cc2c2cc(Cl)ccc21 (stereo unspecified),5,43,x
SMILES,STK33 inh,NOMO-1 viab,PD-1 reverse act
O=C1CC(c2ccccc2)Oc2ccc(Cl)cc21 (stereo unspecified),1,115*,-6
CCn1c2ccccc2c2cc(NC(=O)CN(C)S(=O)(=O)c3ccccc3)ccc21,0,42,x
CC1(C)NC(=O)N(CC(=O)Nc2ccc(Br)cc2)C1=O,-1,-6,x
C[C@@H]1CCCCO[C@@H](CN(C)Cc2ccc(C(F)(F)F)cc2)[C@@H](C)CN([C@H](C)CO)C(=O)c2cc(NS(=O)(=O)c3ccccc3)ccc2O1,-1,u,-2
C=C1C(=O)O[C@@H]2/C=C(\C)[C@@H](OC(=O)C(O)C(C)C)C/C=C(/C)C[C@@H](OC(=O)/C(=C/CO)CO)[C@@H]12 (stereo partly specified),-4,121*,-23
COC(=O)c1ccccc1S(=O)(=O)/C(C#N)=C/Nc1nc(C)cc(C)n1,x,33,0
Cc1ccccc1-c1nnc(-c2cc(C(C)(C)C)nn2Cc2ccc(F)cc2)o1,0,20,1
COc1ccccc1NC(=O)CSC1=NC(c2ccccc2)CC(=O)N1 (stereo unspecified),2,51,-2
O=C(/C=C/c1c[nH]c2ccccc12)N1CCCCC1,x,52,0
COc1ccc(C#Cc2ccc3c(c2)[C@]2(C(=O)N3)[C@H](c3ccccc3OCCO)N3[C@H](c4ccccc4)[C@H](c4ccccc4)OC(=O)[C@H]3[C@@H]2C(=O)N2CCN(c3ncccn3)CC2)cc1,10,x,x
C[C@@H]1CN([C@@H](C)CO)C(=O)Cc2cc(NC(=O)Nc3cccc4ccccc34)ccc2O[C@@H]1CN(C)Cc1ccc(C(F)(F)F)cc1,4,117*,-6
CCC(=O)Nc1ccc(OCc2nc3ccccc3s2)cc1,-1,-7,x
COc1ccc(C(=O)/C=C/Nc2ccc(C(F)(F)F)cc2)cc1,x,6,0
COc1ccc(NC(=O)C(C)N(c2cc(C)cc(C)c2)S(C)(=O)=O)c(OC)c1 (stereo unspecified),1,4,1
O=C(Nc1c(Cl)cc(Cl)cc1C(=O)NCCN1CCOCC1)c1cccc([N+](=O)[O-])c1,-1,-24,x
C[C@H]1CN([C@@H](C)CO)C(=O)c2cc(NC(=O)Nc3cccc4ccccc34)ccc2O[C@@H]1CN(C)Cc1ccncc1,-6,7,-2
C[C@H]1CN([C@@H](C)CO)C(=O)Cc2cc(NC(=O)Nc3cccc4ccccc34)ccc2O[C@@H]1CN(C)Cc1ccc(C(F)(F)F)cc1,5,125*,x
O=C(NC(Nc1ccc(Cl)cc1)C(=O)c1ccccc1)c1ccccc1 (stereo unspecified),x,34,0
CCC(C)C(O)(CC(=O)OCc1ccc(O[C@@H]2O[C@H](CO)[C@@H](O)[C@H](O)[C@H]2O)cc1)C(=O)OCc1ccc(O[C@@H]2O[C@H](CO)[C@@H](O)[C@H](O)[C@H]2O)cc1 (stereo partly specified),-6,20,0
CN1C(=O)C(CC(=O)Nc2ccc(Cl)cc2)N(Cc2ccco2)C1=S (stereo unspecified),1,152*,-12
C[C@H]1CN([C@@H](C)CO)C(=O)c2cccc(NC(=O)CCCCCC(=O)Nc3ccccc3N)c2O[C@@H]1CN(C)CC1CC1,x,120*,-1
Cc1ccc(O)c(C2=Nc3ccccc3N=C(C(F)(F)F)C2)c1,u,89*,-21
NC(=O)c1ccccc1NCC(=O)c1ccc(F)cc1,x,73,1
C[C@@H]1CN([C@@H](C)CO)C(=O)c2cccc(NC(=O)c3nc4ccccc4s3)c2O[C@H]1CN(C)S(=O)(=O)c1ccccc1,x,15,-3
COc1ccc(NC(=O)Nc2cccc3c2O[C@@H](CN(C)Cc2ccc(Cl)c(Cl)c2)[C@H](C)CN([C@H](C)CO)C3=O)cc1,x,102*,x
Cc1ccnc(NC(c2ccccn2)c2ccc3ccc(C)nc3c2O)c1 (stereo unspecified),-1,116*,-14
C[C@H](CO)N1C[C@H](C)[C@@H](CN(C)Cc2ccc(C(=O)Nc3ccccc3N)cc2)Oc2c(NS(C)(=O)=O)cccc2C1=O,x,30,-1
C[C@H]1CN([C@@H](C)CO)C(=O)c2cc(NS(=O)(=O)c3ccc(F)cc3)ccc2O[C@H]1CN(C)Cc1ccc(Cl)c(Cl)c1,x,11,1
